Source: PubChem BioAssay (NCATS)
Some of the results follow. Results filed as inconclusive are left out. Unmarked numbers belong to inactive results. The source made the active and inactive calls. Calls come from the whole dose curve; as a rule, active = well fitted inhibition curve with a large enough effect; inconclusive = small, poorly fitted or top-dose-only effect; inactive = flat fitted curve, though single readings scatter.

Tested on: NanoLuc luciferase (engineered Oplophorus gracilirostris luciferase)
Test: Biochemical coelenterazine-based NLuc counterscreen for small molecule modulators of PMP22 gene expression - Km assay (AID 1508639);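 for activity change, negative = inhibition: substrate at 15 µM coelenterazine with 5 min compound preincubation before enzyme addition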
Conditions: secreted NLuc enzyme, coelenterazine luminescence, Km conditions; series mostly up to 57.5 µM; activity change, negative = inhibition: at the top concentration
Excerpt: Assay Provider: Jim Inglese Ph.D. National Center for Advancing Translational Science, National Institutes of Health, Rockville, MD CMT is a heterogeneous group of neurological disorders that affect approximately 1 in 2,500 people. In particular, the most common form of CMT, CMT1A is genetically linked to the duplication of the PMP22 gene which leads to Schwann cell overexpression, thus manifesting itself as a typical case of dose-sensitive diseases. To identify small molecule compounds that can mediate the expression of PMP22 we developed a phenotypic assay screening strategy by utilizing genome editing techniques to construct Schwann cell lines containing novel reporter technology to monitor the transcriptional or translational regulation of PMP22. For high sensitivity we use a bioluminescent reporter system embedded in the 3' UTR of the PMP22 gene (S16(c9) Pmp22-F2sN) to identify compounds that inhibit gene expression. […] We can further discriminate the effect of all transcriptionally active molecules on PMP22 translation or stability with an assay that incorporates a short NLuc peptide (HiBiT) at the C-terminus of expressed PMP22 (S16(f8) PMP22-HiBiT) allowing alpha complementation and luminescence detection of membrane-associated PMP22 protein. These assays were screened against the NCATS Sytravon Library Collection. Miniaturization of these assays to 1536-well plate format for quantitative high throughput screening (qHTS) yielded rich data sets immediately from the qHTS assay (S16(c9) Pmp22-F2sN), when compared with data from a cell viability assay (Cell TiterGlo) to identify compounds that decreased the output signals through cellular toxicity to streamline the selection process of actives for subsequent characterization using the HiBiT assay (S16(f8) PMP22-HiBiT).
Biochemical Coelenterazine-based solution NLuc assay (Km assay) PROTOCOL TABLE (format as described by Inglese J, Shamu CE and Guy RK. 2007) SEQUENCE No. (e.g., 1, 2, 3, etc.); PARAMETER (e.g., Cells, Incubation, Reagent, etc.); VALUE and DESCRIPTION. 1. Reagent. Add 2 uL substrate per well into Greiner 1536-well white/solid bottom high base, medium binding plates. 2. Compounds. Library compounds and controls added at 23nL per well, transferred by Pin Tool. 3. Incubation. Incubate plates 5 min at ambient temperature. 4. Reagent. Add 2uL NLuc enzyme solution per well of Greiner 1536-well plates. 5. Incubation. Incubate plates at room temperature for 10 min., protect from light. 6. Detector. FLuc luminescence measured using CCD-based camera (Viewlux). NOTES (numbers refer to Sequence numbers above; values are from representative experiments) 1. Freshly prepared 15 uM Coelenterazine, 0.3M Sodium Ascorbate, 0.005M NaCl and 0.1% TritonX in PBS pH7.4, filtered through […]. 4. Enzyme was obtained by filtering media of S16 cells expressing secreted NLuc (Inglese et al. 2014) grown to 80-90% confluency in DMEM High Glucose, No Phenol Red media + 10% heat inactivated FBS + 1% Pen/Strep supplemented media6. Luminescence Read (Fluc): Clear filter; Exposure = 10 sec, Gain = High, Speed = Slow, Binning = 2X 6. Luminescence Read (Nluc): Clear filter; Exposure = 1 sec, Gain = High, Speed = Slow, Binning = 2X REFERENCES: 1. Inglese J, Shamu CE and Guy RK, Reporting data from high throughput screening of small molecule libraries, Nature Chemical Biology, 2007, 3(8): 438-441. doi.org/10.1038/nchembio0807-438 2. Yasgar A, Shinn P, Jadhav A, Auld DS, Michael S, Zheng W, Austin CP, Inglese J and Simeonov A, Compound Management for Quantitative High-Throughput Screening. J. Assoc. Lab. Auto., 2008, 13: 79-89. doi: 10.1016/j.jala.2007.12.004 3. Inglese, J., Dranchak, P., Moran, J. J., Jang, S. W., Srinivasan, R., Santiago, Y., Zhang, L., Guha, R., Martinez, N., MacArthur, R., Cost, G. J., and Svaren, J. (2014) Genome editing-enabled HTS assays expand drug target pathways for Charcot-Marie-tooth disease, ACS Chem Biol 9, 2594-2602.
% is set by controls: 0 for no effect and ±100 for the full control effect; potency is the fitted concentration of half-maximal effect.

SMILES	Potency	activity change, negative = inhibition
COc1ccccc1Nc1c2c(nc3ccc(NC(=O)/C=C/c4cc(OC)c(OC)c(OC)c4)cc13)CCCC2	1.93 µM (active)	
CCC1=Nc2cc(C(=O)NCCCOC(C)C)ccc2Sc2ccc(C)cc21		-0.336%
O=C(c1ccc(C(F)(F)F)cc1)N1CCC(c2nc(-c3ccc(S(=O)(=O)N4CCCC4)cc3)no2)CC1		3.36%
CCOC(=O)c1c(C)[nH]c(CCC(=O)NCCCN2CCN(c3cccc(Cl)c3)CC2)c1C		-1.54%
CCOCCCNC(=O)c1c(NC(=O)c2nc(SC)ncc2Cl)sc2c1CCCC2		2.95%
Cc1cccc(Nc2cc(C)nc(-n3nc(C)cc3C)n2)c1	9.68 µM (active)	
O=C(NCCCN1CCN(c2cccc(Cl)c2)CC1)c1nnc(Cc2ccc(F)cc2Cl)o1		-8.09%
CCc1ccc(C2CC(=O)c3c([nH]c(C(=O)OCc4ccc(C)cc4)c3C)C2)cc1 (stereo unspecified)		1.45%
CCCCOc1ccc(CN2C(=O)C(=O)c3cc(Br)cc(C)c32)cc1OC		0.323%
O=C(c1ccc2c(c1)N(Cc1ccc(F)cc1)C(=O)c1ccccc1S2(=O)=O)N1CCN(c2ccccn2)CC1	1.93 µM (active)	
Cc1ccc(OCCSc2nc3ccc(NC(=O)COc4ccc(C)cc4)cc3s2)cc1		-1.1%
CCOC(=O)c1c(C)[nH]c(CCC(=O)NCCCN2CCN(c3cc(C)ccc3C)CC2)c1C		-2.31%
CCC1CCCCN1CCCNC(=O)c1cc2c(Cl)nc3ccccc3c2s1 (stereo unspecified)		2.64%
CCOC(=O)c1ccc(NC(=O)CSc2nc3c([nH]c4ccccc43)c(=O)n2C)cc1		-8.06%
CCOC(=O)C1CCN(C(=O)CSc2c3c(nc4ccc(Cl)cc24)CCCC3)CC1		-3.72%
Cc1ccccc1CNC(=O)CSc1nnc(C)c2c(C)n(-c3ccccc3)nc12		-1.41%

SMILES	Potency	activity change, negative = inhibition
COc1cccc(NC(=O)CSC2=Nc3ccccc3C3=NC(CC(=O)NC4CCCCC4)C(=O)N23)c1 (stereo unspecified)		1.03%
CC(C)(C)c1ccc(C(=O)NCC(c2ccco2)S(=O)(=O)c2ccc(F)cc2)cc1 (stereo unspecified)		7.58%
Cc1cc(F)ccc1NS(=O)(=O)c1ccc(-n2cccn2)cc1	13.7 µM (active)	
Cc1cc(OCC(=O)NCC2(N(C)C)CCCCC2)cc(C)c1Cl		2.33%
Cc1nnc(SCC(=O)NCc2ccccc2Cl)c2nn(-c3ccccc3)c(C)c12		-7.95%
CCCS(=O)(=O)c1ncc(Cl)c(C(=O)Nc2scc(-c3ccccc3)c2C(=O)OCC)n1		-0.943%
CCCn1c(=N)c(C(=O)NCc2ccccc2)cc2c(=O)n3cccc(C)c3nc21		-13.3%
CCCn1c2ccccc2c2cnn(CC(=O)NCC3CCN(Cc4ccc(C)cc4)CC3)c(=O)c21		6.62%
Cc1ccc(C)n1-c1nnc(N2CCC(C(=O)NCc3ccccc3Cl)CC2)s1		2.9%
COc1ccc(CCNC(=O)c2cc(=O)c3c(C)cc(C)cc3o2)cc1OC	0.273 µM (active)	
COc1ccc(-c2onc(C)c2C)cc1S(=O)(=O)NCC1CCN(Cc2cccc(F)c2)CC1		7.67%
Cc1ccc(CCNC(=O)C2CCN(c3nnc(-n4cccc4CNc4ccc(C)cc4)s3)CC2)cc1		4.33%
CCOC(=O)c1ccc(N2C(=O)c3n[nH]c(C)c3C2c2ccc(O)c(OC)c2)cc1 (stereo unspecified)	19.3 µM (active)	
CC(=O)N1CCCc2cc(S(=O)(=O)N3CCCC(C(=O)N4CCN(c5cccc(Cl)c5)CC4)C3)ccc21 (stereo unspecified)		7.45%
CCOc1ccc(NC(=O)c2c(NC(=O)Cc3ccccc3)sc3c2CCC(C)C3)cc1 (stereo unspecified)	17.2 µM (active)	
